Source: PubChem BioAssay (NCATS)
Where “and” joins values, the source holds several entries; their conditions need not be identical. Equal values may be shown once. Results filed as inconclusive are left out. Values without a mark were called inactive. Calls of active or inactive are those of the source. Calls follow the shape of the dose curve; as a rule, active = well fitted curve in the direction sought with a large enough effect; inconclusive = small, poorly fitted or top-dose-only effect, or another doubt; inactive = no such curve, though single readings can be large; an effect the other way counts as inactive or inconclusive.

What was measured:
Hek293T = assay: Primary qHTS to identify gynecologic anti-cancer compounds using libraries of approved drugs and bioactive compounds (AID 1345084); conditions: Gynecologic cancer cell panel viability, ATPlite luminescence, 48 h, control line for the selectivity index; series mostly up to 57.5 µM; also: nearly all actives have a fitted effect of over 55% in size
In short: (§1)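 Cells, 1,000 per well, were allowed to settle for 16 h at 37 C before compound addition. Five concentrations were tested for 48 h, and viability was read by ATPlite luminescence after 15 min at room temperature.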

JEG-3 = assay: as above; conditions: Gynecologic cancer cell panel viability, ATPlite luminescence, 48 h; series mostly up to 57.5 µM
In short: as §1

OV90 = assay: as above; conditions: Gynecologic cancer cell panel viability, ATPlite luminescence, 48 h; series mostly up to 57.5 µM
In short: as §1

PA-1 = assay: as above; conditions: Gynecologic cancer cell panel viability, ATPlite luminescence, 48 h; series mostly up to 57.5 µM
In short: as §1

SKOV3 = assay: as above; conditions: Gynecologic cancer cell panel viability, ATPlite luminescence, 48 h; series mostly up to 57.5 µM
In short: as §1

Tov-21-G = assay: as above; conditions: Gynecologic cancer cell panel viability, ATPlite luminescence, 48 h; series mostly up to 57.5 µM
In short: as §1

Tov112D = assay: as above; conditions: Gynecologic cancer cell panel viability, ATPlite luminescence, 48 h; series mostly up to 57.5 µM
In short: as §1

astro = assay: Drug repurposing screens with cells derived from glioblastoma tumor samples (AID 1345199); conditions: viability, ATP luminescence, 48 h; series mostly up to 45.9 µM; also: nearly all actives have a fitted effect of over 40% in size
In short: (§2)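 Primary testing used CD133+ neurospheres from four GBM patients, seven concentrations, 48 h exposure and ATP-based viability; confirmation added three slower-growing patient lines.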

[1] = as above; conditions: GBM patient neurospheres viability, ATP luminescence, 48 h
In short: as §2

[2] = at 45.9 µM (top of the series), tumour line B
[3] = at 45.9 µM (top of the series), tumour line D
[4] = at 46 µM (top of the series), tumour line A
[5] = at 46.1 µM (top of the series), tumour line C
% is scaled to controls: 0 for no effect and ±100 for the full control effect; potency is read from the fitted curve at half-maximal effect.

Q: With `CC[C@H](C)C(=O)O[C@H]1C[C@@H](C)C=C2C=C[C@H](C)[C@H](CC[C@@H]3C[C@@H](O)CC(=O)O3)[C@H]21` as the molecule, how does the Potency (Hek293T) read?
A: inactive

Q: What about the Potency (JEG-3) of the same molecule?
A: inactive

Q: What about the Potency (OV90) of the same molecule?
A: inactive

Q: What about the Potency (PA-1) of the same molecule?
A: inactive

Q: And the Potency (SKOV3)?
A: inactive

Q: What about the Potency (Tov-21-G) of the same molecule?
A: inactive

Q: And the Potency (Tov112D)?
A: inactive

Q: And the Potency (astro)?
A: 0.447 µM (active)

Q: With `COc1cc(NCc2ccc3nc(N)nc(N)c3c2C)cc(OC)c1OC` as the molecule, how does the Potency (Hek293T) read?
A: 0.1 µM (active)

Q: And the Potency (PA-1)?
A: 0.178 µM (active)

Q: What about the Potency (SKOV3) of the same molecule?
A: inactive

Q: What about the Potency (Tov112D) of the same molecule?
A: 0.1 µM (active)

Q: For `CO[C@@]12[C@H](COC(N)=O)C3=C(C(=O)C(C)=C(N)C3=O)N1C[C@@H]1N[C@@H]12`, which Potency (OV90) is on record?
A: 17.8 µM (active)

Q: And the Potency (Tov-21-G)?
A: 14.1 µM (active)

Q: What about the Potency (Tov112D) of the same molecule?
A: 0.794 µM (active)

Q: What about the activity, negative = cell killing [1, 2] of the same molecule?
A: -14.3%

Q: And the activity, negative = cell killing [1, 3]?
A: -12.4%

Q: What about the activity, negative = cell killing [1, 4] of the same molecule?
A: -9.83%

Q: What about the activity, negative = cell killing [1, 5] of the same molecule?
A: -16.3%

Q: And the Potency (astro)?
A: inactive

Q: Which results are given for `CCN(CC)CCn1c(=O)c(Cc2ccc(OC)cc2)nc2ccccc21`?
A: activity, negative = cell killing [1, 2]: -5.87%; activity, negative = cell killing [1, 3]: -15.6%; activity, negative = cell killing [1, 5]: 14.7%; Potency ([1]; tumour line A): 10 µM (active); Potency (astro): inactive

Q: Which activity, negative = cell killing [1, 5] does the source give for `CC(C)(C)C(=O)OCOP(=O)(COCCn1cnc2c(N)ncnc21)OCOC(=O)C(C)(C)C` here?
A: -7.63%

Q: And the Potency (astro)?
A: inactive

Q: Which Potency (OV90) does the source give for `COc1ccc2cc3[n+](cc2c1OC)CCc1cc2c(cc1-3)OCO2` here?
A: 5.62 µM (active)

Q: And the Potency (Tov-21-G)?
A: inactive

Q: With `CC(C)NCC(O)c1ccc(NS(C)(=O)=O)cc1` (centres undefined) as the molecule, how does the activity, negative = cell killing [1, 2] read?
A: -3.14% and -4.61%

Q: And the activity, negative = cell killing [1, 3]?
A: -13.7% and -17.7%

Q: And the activity, negative = cell killing [1, 4]?
A: -32.2%

Q: And the activity, negative = cell killing [1, 5]?
A: -4.94% and -17%

Q: With `CCN(CC)CC#CCOC(=O)C(O)(c1ccccc1)C1CCCCC1` (centres undefined) as the molecule, how does the activity, negative = cell killing [1, 2] read?
A: -22.3%

Q: What about the Potency ([1]; tumour line A) of the same molecule?
A: 10 µM (active)

Q: And the Potency ([1]; tumour line C)?
A: 20.6 µM (active)

Q: With `C[C@@H](NCCCc1cccc(C(F)(F)F)c1)c1cccc2ccccc12` as the molecule, how does the Potency (JEG-3) read?
A: inactive

Q: And the Potency (Tov-21-G)?
A: inactive

Q: And the Potency (Tov112D)?
A: inactive

Q: Which results are given for `CNC(=O)c1cc(Oc2ccc(NC(=O)Nc3ccc(Cl)c(C(F)(F)F)c3)cc2)ccn1`?
A: Potency (JEG-3): inactive; Potency (OV90): inactive; Potency (PA-1): inactive; Potency (Tov-21-G): inactive; Potency (Tov112D): inactive

Q: For `CC(=O)CC(c1ccccc1)c1c(O)c2ccccc2oc1=O` (centres undefined), which Potency (Hek293T) is on record?
A: inactive

Q: And the Potency (JEG-3)?
A: inactive

Q: And the Potency (OV90)?
A: inactive

Q: And the Potency (Tov-21-G)?
A: inactive

Q: And the Potency (Tov112D)?
A: inactive

Q: What about the activity, negative = cell killing [1, 2] of the same molecule?
A: -11.1% and -14.3%

Q: And the activity, negative = cell killing [1, 3]?
A: 1.21% and -22.4%

Q: And the activity, negative = cell killing [1, 4]?
A: -22%

Q: And the activity, negative = cell killing [1, 5]?
A: -1.82% and -1.98%

Q: And the Potency (astro)?
A: inactive
